In PubChem BioAssay:
Calls of active or inactive are those of the source.

Experiments:
Albumin (Bos taurus) = Albumin (Bos taurus) (UniProt P02769); experiment: compounds binding labelled BSA control protein – biochemical, small-molecule microarray, Alexa647 label, 635/667 nm fluorescence, artefact control for SMM control protein annotation, profiling panel (AID 1118); details: BSA-A647 binding, fluorescence 635 nm, higher = more signal;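 note: score merges 667 nm emission intensity and signal-to-noise per printed compound spot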
[1] = probe aXIP binding to arrayed compounds – biochemical, NeuroSMM set, 635/667 nm fluorescence, primary screen (AID 1119); details: small-molecule microarray, higher = more signal, called active from +8 up or from −8 down;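 note: probe is the protein aXip251-270 applied at 1 µg/mL to compound-printed slides; binding of probe to printed compounds measured as 667 nm fluorescence plus signal to noise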
[2] = probe aNOTCH3 binding on compound microarray – biochemical, small-molecule microarray, 635/667 nm fluorescence, primary screen (AID 1120); details: higher = more signal;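 note: probe is a biotin-tagged antibody raised against NOTCH3 rather than NOTCH3 protein; score merges spot fluorescence near 667 nm with spot signal to noise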
[3] = probe aNOTCH2 binding on compound microarray – biochemical, small-molecule microarray, 635/667 nm fluorescence, primary screen (AID 1121); details: higher = more signal;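 note: score merges feature fluorescence read at 667 nm with its signal to noise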
[4] = biological target: Carbonic anhydrase 2 (Homo sapiens) (UniProt P00918); experiment: compounds binding carbonic anhydrase 2 – biochemical, small-molecule microarray, Alexa647-labelled CAII, profiling panel (AID 1122); details: CAII-A647 binding fluorescence, higher = more signal
[5] = COS7 lysate on small-molecule microarray, probe aHis, 635 nm (AID 1123); details: COS7 cell lysate, fluorescence, higher = more signal;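 note: z-score combines 667nm fluorescence intensity with signal-to-noise per printed compound spot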
[6] = probe aLAP1 signal on lysate-treated microarray – cell lysate, small-molecule microarray, COS7 lysate, primary screen (AID 1124); details: probe aLAP1, fluorescence, higher = more signal;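 note: lysate comes from COS7 cells expressing LAP1 and is applied at 0.3 µg/mL; score merges spot fluorescence near 667 nm with signal-to-noise over triplicate slides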
Sam68 (KHDRBS1) = experiment: compounds binding KHDRBS1 protein – biochemical, small-molecule microarray, 635 nm fluorescence, primary screen (AID 1125); details: higher = more signal;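 note: score merges 667 nm channel intensity with signal to noise over triplicate slides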
[7] = system: Chordin-like protein 2 (CHRDL2); experiment: compounds binding chordin-like 2 – biochemical, small-molecule microarray, 635 nm fluorescence, primary screen (AID 1126); details: fluorescence 635 nm, higher = more signal;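 note: printed compound slides probed with Chrdl2 protein at 4 µg/mL for 1 h at 4 C; score merges 667 nm emission intensity with signal to noise over three replicate slides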
[8] = biological target: Concanavalin-A (Canavalia ensiformis) (UniProt P02866); experiment: compounds binding concanavalin A lectin – biochemical, small-molecule microarray, Alexa647 label, 635 nm, artefact control for SMM control protein annotation, primary screen (AID 1127); details: ConA-A647 binding fluorescence, higher = more signal;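 note: z combines 667 nm emission intensity with signal-to-noise across three replicate slides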
[9] = compounds binding Alexa647 anti-His antibody – biochemical, small-molecule microarray, 635 nm fluorescence, artefact control for SMM control protein annotation, primary screen (AID 1128); details: higher = more signal;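 note: score merges feature fluorescence with signal-to-noise for each printed compound spot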
[10] = system: Human papillomavirus type 1a E7 protein (residues 1-88); experiment: HPV1a E7 small-molecule binders, primary screen, biochemical, small-molecule microarray, residues 1-88, 635 nm (AID 1129); details: small-molecule microarray binding, fluorescence 635 nm; higher = more signal
[11] = biological target: Focal adhesion kinase 1 (Homo sapiens) (UniProt Q05397); experiment: PTK2 protein binding on printed compound slides – biochemical, small-molecule microarray, 635/667 nm fluorescence, BSA, DTT, primary screen (AID 1130); details: 635 nm fluorescence, higher = more signal;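 note: composite of spot emission at 667 nm and signal to noise over triplicate slides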
[12] = system: Fibrinogen (Alexa647-labelled); experiment: Alexa647-fibrinogen binding to printed small molecules – biochemical, small-molecule microarray, 635/667 nm fluorescence, artefact control for SMM control-protein annotation, profiling panel (AID 1131); details: fibrinogen-A647 binding fluorescence, higher = more signal;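 note: z-score merges 667 nm fluorescence with per-spot signal-to-noise over triplicate slides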
[13] = biological target: Follistatin (Homo sapiens) (UniProt P19883); experiment: FST protein binding to printed compounds – biochemical, small-molecule microarray, 635/667 nm fluorescence, primary screen (AID 1132); details: 635 nm fluorescence, higher = more signal
[14] = biological target: Fibroblast growth factor 2 (Homo sapiens) (UniProt P09038); experiment: basic fibroblast growth factor binding to printed compounds – biochemical, small-molecule microarray, 635/667 nm fluorescence, primary screen (AID 1133); details: FGF2, fluorescence 635/667, higher = more signal
[15] = JC-1 mitochondrial potential readout, lung cancer cells – cell-based, A549, JC-1 fluorescence, basal, 24 h, 100 nL, profiling panel (AID 1138); details: higher = more signal;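 note: A549 lung adenocarcinoma cells under basal conditions with no added stimulus; test concentration not given here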
Lefty1 = Lefty1 protein binding to printed compounds – biochemical, small-molecule microarray, 635/667 nm fluorescence, primary screen (AID 1139); details: fluorescence 635/667, higher = more signal
[16] = system: wheat germ agglutinin (Triticum aestivum), Alexa647-labelled; experiment: Alexa647-WGA lectin binding to printed small molecules – biochemical, small-molecule microarray, 635/667 nm fluorescence, artefact control for SMM control-protein annotation, profiling panel (AID 1140); details: WGA-A647 binding, 635 nm fluorescence, higher = more signal;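 note: score merges 667 nm feature emission with signal to noise over triplicate slides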
[17] = biological target: Luciferin 4-monooxygenase (Photinus pyralis) (UniProt P08659); experiment: inhibition of purified Photinus pyralis luciferase – biochemical, luminescence, purified enzyme, 2006 set, primary screen (AID 1141); details: purified firefly luciferase, SteadyGlo luminescence, 30 min; higher = more signal, called active from +8 up or from −8 down;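 note: cell-free assay with purified firefly luciferase at 100 ng per well in PBS; test concentration not given here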
Luciferin 4-monooxygenase (Photinus pyralis), sequence (P08659 whole entry, looked up): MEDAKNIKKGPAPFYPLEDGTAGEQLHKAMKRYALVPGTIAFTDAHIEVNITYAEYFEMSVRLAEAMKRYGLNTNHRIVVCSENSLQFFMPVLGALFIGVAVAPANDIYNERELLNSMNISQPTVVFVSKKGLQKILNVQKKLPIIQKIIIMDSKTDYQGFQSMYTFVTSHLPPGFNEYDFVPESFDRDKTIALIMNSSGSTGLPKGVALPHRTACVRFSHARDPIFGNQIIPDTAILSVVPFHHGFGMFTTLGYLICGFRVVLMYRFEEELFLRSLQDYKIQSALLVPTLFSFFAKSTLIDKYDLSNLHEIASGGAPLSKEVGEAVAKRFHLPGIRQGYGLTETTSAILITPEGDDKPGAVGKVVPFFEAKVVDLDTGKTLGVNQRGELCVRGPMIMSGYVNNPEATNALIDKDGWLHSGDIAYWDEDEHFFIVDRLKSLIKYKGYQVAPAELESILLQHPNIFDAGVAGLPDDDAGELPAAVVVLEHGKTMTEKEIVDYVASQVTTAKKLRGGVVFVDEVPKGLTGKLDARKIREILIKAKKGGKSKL

Fibroblast growth factor 2 (Homo sapiens), sequence (P09038 whole entry, looked up): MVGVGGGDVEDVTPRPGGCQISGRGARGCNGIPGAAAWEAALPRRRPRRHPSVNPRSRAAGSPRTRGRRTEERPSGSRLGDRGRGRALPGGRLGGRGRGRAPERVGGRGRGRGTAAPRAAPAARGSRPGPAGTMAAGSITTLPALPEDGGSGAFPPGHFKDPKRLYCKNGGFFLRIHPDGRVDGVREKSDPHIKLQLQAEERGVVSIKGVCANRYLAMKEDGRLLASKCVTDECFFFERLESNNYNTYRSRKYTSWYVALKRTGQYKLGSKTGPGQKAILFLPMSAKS
Albumin (Bos taurus), sequence (P02769 whole entry, looked up): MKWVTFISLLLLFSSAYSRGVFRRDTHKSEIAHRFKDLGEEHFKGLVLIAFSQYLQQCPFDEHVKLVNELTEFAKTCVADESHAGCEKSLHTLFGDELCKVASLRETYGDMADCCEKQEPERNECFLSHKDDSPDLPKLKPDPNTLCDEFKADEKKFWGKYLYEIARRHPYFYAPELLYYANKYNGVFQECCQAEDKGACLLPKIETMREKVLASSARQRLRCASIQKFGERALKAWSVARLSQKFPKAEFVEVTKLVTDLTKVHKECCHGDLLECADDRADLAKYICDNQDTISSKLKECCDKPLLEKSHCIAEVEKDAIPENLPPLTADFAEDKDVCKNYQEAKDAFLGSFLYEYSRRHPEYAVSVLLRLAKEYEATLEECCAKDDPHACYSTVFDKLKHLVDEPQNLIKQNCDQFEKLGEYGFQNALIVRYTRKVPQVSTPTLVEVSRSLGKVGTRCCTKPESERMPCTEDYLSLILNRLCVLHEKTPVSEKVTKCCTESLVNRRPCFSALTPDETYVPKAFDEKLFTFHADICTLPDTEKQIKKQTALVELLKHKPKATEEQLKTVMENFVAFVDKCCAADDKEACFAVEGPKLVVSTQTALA
Focal adhesion kinase 1 (Homo sapiens), sequence (Q05397 whole entry, looked up): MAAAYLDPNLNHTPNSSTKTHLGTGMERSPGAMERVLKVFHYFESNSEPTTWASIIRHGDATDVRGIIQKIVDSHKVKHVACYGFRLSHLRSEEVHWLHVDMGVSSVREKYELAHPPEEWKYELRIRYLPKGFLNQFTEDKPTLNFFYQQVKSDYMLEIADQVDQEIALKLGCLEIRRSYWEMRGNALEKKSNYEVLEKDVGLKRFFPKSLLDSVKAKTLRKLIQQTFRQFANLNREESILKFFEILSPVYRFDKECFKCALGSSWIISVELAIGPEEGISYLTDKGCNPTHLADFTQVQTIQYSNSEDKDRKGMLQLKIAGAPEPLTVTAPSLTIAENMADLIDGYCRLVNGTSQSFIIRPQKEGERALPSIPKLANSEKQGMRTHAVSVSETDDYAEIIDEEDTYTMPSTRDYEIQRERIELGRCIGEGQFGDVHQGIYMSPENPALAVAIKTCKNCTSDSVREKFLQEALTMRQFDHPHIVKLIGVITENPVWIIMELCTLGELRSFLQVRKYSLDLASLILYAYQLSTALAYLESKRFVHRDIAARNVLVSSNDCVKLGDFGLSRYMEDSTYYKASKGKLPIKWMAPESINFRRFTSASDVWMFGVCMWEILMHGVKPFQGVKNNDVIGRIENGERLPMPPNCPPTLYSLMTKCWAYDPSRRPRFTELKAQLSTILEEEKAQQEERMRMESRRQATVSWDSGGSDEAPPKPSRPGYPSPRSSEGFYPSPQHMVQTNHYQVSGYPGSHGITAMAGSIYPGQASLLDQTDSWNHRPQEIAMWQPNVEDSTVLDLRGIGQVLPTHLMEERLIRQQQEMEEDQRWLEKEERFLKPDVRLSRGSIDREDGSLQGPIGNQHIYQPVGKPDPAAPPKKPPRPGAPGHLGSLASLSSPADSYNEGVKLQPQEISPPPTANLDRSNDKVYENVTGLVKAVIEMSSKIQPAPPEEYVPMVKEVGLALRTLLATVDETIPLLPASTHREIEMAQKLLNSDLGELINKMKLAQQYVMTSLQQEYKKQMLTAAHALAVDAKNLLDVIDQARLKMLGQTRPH
Concanavalin-A (Canavalia ensiformis), sequence (P02866 whole entry, looked up): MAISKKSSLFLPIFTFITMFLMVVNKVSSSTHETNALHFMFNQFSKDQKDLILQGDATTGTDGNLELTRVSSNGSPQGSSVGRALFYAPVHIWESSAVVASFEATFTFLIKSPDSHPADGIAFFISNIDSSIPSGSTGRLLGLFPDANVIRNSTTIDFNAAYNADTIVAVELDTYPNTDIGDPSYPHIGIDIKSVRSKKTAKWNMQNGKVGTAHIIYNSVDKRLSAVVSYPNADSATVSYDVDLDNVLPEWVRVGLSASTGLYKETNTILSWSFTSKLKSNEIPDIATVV
Follistatin (Homo sapiens), sequence (P19883 whole entry, looked up): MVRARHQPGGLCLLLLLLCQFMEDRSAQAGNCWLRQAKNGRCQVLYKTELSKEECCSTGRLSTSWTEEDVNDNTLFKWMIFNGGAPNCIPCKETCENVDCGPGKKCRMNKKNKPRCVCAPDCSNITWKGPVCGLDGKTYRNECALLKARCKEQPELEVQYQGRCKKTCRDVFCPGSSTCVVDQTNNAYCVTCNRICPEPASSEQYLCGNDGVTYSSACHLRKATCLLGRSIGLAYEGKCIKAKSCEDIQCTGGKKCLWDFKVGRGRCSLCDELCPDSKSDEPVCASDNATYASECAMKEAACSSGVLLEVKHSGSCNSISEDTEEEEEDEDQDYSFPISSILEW

C=C(CC1([C@@H](NP(=O)(c2ccccc2)c2ccccc2)[C@H]2C[C@@H]2CCCC)CC1)c1cccc(OC)c1
composite z-score (Albumin (Bos taurus)): 0.615
composite Z-score [1]: 0.107 (inactive)
composite z-score [2]: 0.222
composite z-score [3]: 0.119
composite z-score [4]: 0.334
composite z-score [5]: 1.86
composite z-score [6]: -0.151
composite z-score (Sam68 (KHDRBS1)): -0.176
composite z-score [7]: -1.06
composite z-score [8]: 0.506
composite z-score [9]: 1.18
composite z-score [10]: 0.811
composite z-score [11]: 0.751
composite z-score [12]: 0.269
composite z-score [13]: 0.43
composite z-score [14]: -0.7
z-score [15]: 0.959
composite z-score (Lefty1): -0.739
composite z-score [16]: 0.344
z-score [17]: 2.59 (inactive)

CCOC(=O)C[C@H]1[C@H](OC(=O)Cc2ccc3c(c2)OCO3)[C@@H](NC(=O)CC(C)C)c2cc(OCCCO)ccc2N1C(=O)c1ccc2ccccc2n1
composite z-score (Albumin (Bos taurus)): 0.808
composite Z-score [1]: 0.0066 (inactive)
composite z-score [2]: 0.121
composite z-score [3]: -0.162
composite z-score [4]: -0.107
composite z-score [5]: 0.26
composite z-score [6]: -0.0904
composite z-score (Sam68 (KHDRBS1)): 0.797
composite z-score [7]: 0.386
composite z-score [8]: 0.369
composite z-score [9]: 0.212
composite z-score [10]: 0.832
composite z-score [11]: 0.325
composite z-score [12]: 0.973
composite z-score [13]: 1.32
composite z-score [14]: 1.28
z-score [15]: -0.944
composite z-score (Lefty1): 0.424
composite z-score [16]: 0.249
z-score [17]: 0.739 (inactive)

CN(C)CCCCCCNC(=O)[C@@H]1C[C@@H]2C(=O)N[C@@H](CCCC[N+](C)(C)C)C(=O)N2[C@@H]1c1cccc(OCCO)c1
composite z-score (Albumin (Bos taurus)): 0.792
composite Z-score [1]: 1.88 (inactive)
composite z-score [2]: -0.155
composite z-score [3]: -0.0495
composite z-score [4]: 0.321
composite z-score [5]: 0.617
composite z-score [6]: 0.98
composite z-score (Sam68 (KHDRBS1)): -0.311
composite z-score [7]: -0.0783
composite z-score [8]: 0.566
composite z-score [9]: 2.34
composite z-score [10]: 0.13
composite z-score [11]: -0.159
composite z-score [12]: 0.104
composite z-score [13]: 0.704
composite z-score [14]: 0.645
z-score [15]: 0.417
composite z-score (Lefty1): -0.601
composite z-score [16]: 0.853
z-score [17]: -2.44 (inactive)

OCCCc1cc[n+](Cc2cc3c(cc2Br)OCO3)cc1
composite z-score (Albumin (Bos taurus)): 0.038
composite Z-score [1]: -0.0354 (inactive)
composite z-score [2]: 0.0785
composite z-score [3]: -0.112
composite z-score [4]: -0.213
composite z-score [5]: -0.608
composite z-score [6]: 0.324
composite z-score (Sam68 (KHDRBS1)): -0.724
composite z-score [7]: -0.418
composite z-score [8]: -1.9
composite z-score [9]: -0.874
composite z-score [10]: -1.86
composite z-score [11]: -0.719
composite z-score [12]: -1.64
composite z-score [13]: -0.528
composite z-score [14]: -0.333
z-score [15]: -0.0611
composite z-score (Lefty1): -0.903
composite z-score [16]: -0.77
z-score [17]: -0.903 (inactive)

O=C1C2C=CC(C(O)c3ccccn3)N(Nc3ccc([N+](=O)[O-])cc3)C2C(=O)N1c1ccccc1 (stereo not given)
composite z-score (Albumin (Bos taurus)): 0.89
composite Z-score [1]: 0.0129 (inactive)
composite z-score [2]: 0.0162
composite z-score [3]: 0.0215
composite z-score [4]: 0.592
composite z-score [5]: 0.438
composite z-score [6]: 1.85
composite z-score (Sam68 (KHDRBS1)): 0.102
composite z-score [7]: -0.421
composite z-score [8]: 1.13
composite z-score [9]: 0.344
composite z-score [10]: 1.16
composite z-score [11]: 0.427
composite z-score [12]: 1.02
composite z-score [13]: 0.336
composite z-score [14]: 0.292
z-score [15]: -0.378
composite z-score (Lefty1): -0.43
composite z-score [16]: 1.05
z-score [17]: 0.654 (inactive)
